Results published in PubChem BioAssay (Tox21).
Records with an inconclusive call do not appear. Activity calls are given as the source filed them. Unless noted, the call rests on the fitted dose curve.

Assays:
[1] = Nuclear factor erythroid 2-related factor 2/antioxidant responsive element (Nrf2/ARE) small molecule agonists: qHTS cell viability counter screen in human keratinocytes (AID 1919968; active means well fitted cell-killing curve with a large enough effect in the repeat runs; further: nearly all actives have a fitted effect of over 55% in size; further: potency means the concentration at half of the fitted maximal effect)
Procedure, shortened: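 Seed 1,500 KeratinoSens cells per well, then incubate 5 h at 37 C/5% CO2. Add compounds in DMSO and incubate 23 h. Add CellTiter-Fluor, wait 1 h and read fluorescence.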

[2] = Nuclear factor erythroid 2-related factor 2/antioxidant responsive element (Nrf2/ARE) small molecule agonists: luciferase reporter gene qHTS assay in human keratinocytes (AID 1919969); further: nearly all actives have a fitted effect of over 35% in size; further: potency means the concentration at half of the fitted maximal effect
[3] = molecular target: Gonadotropin-releasing hormone receptor (Homo sapiens) (UniProt P30968); assay: Human gonadotropin-releasing hormone receptor (GnRHR) small molecule agonists, calcium flux assay in GnRHR-HEK293 cells (AID 1920063); further: nearly all actives have a fitted effect of over 35% in size
Procedure, shortened: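 Cells: HEK293 stably expressing human GnRHR. Steps: overnight (18 h) culture, 1 h calcium dye loading at 37 C, compound addition, kinetic fluorescence read at 480/540 nm. Each compound tested at 15 concentrations in triplicate.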

[4] = p53 small molecule agonists, cell-based qHTS assay with human liver microsomes (AID 1963577);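 further: p53 response element beta-lactamase reporter cells with liver microsomes plus NADPH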
Procedure, shortened: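 16 h, 37 C exposure of p53RE-bla cells to compounds with human liver microsomes and NADPH (0.5 mg/mL final each); detection via LiveBLAzer mixture, 2 h dark at room temperature.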

[5] = p53 small molecule agonists, cell-based qHTS assay with human liver microsomes: qHTS cell viability counter screen (AID 1963579); further: nearly all actives have a fitted effect of over 45% in size; further: potency means the concentration at half of the fitted maximal effect
Procedure, shortened: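 In this multiplexed counter screen, the reporter plates were subsequently treated with CellTiter-Glo so that cell viability, reflected by luminescence, could be recorded for p53RE-bla cells dosed 16 h with compounds under microsomal activation (HLM and NADPH).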

[6] = p53 small molecule agonists, cell-based qHTS assay with rat liver microsomes: qHTS cell viability counter screen (AID 1963580); further: nearly all actives have a fitted effect of over 45% in size
Procedure, shortened: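 Intracellular ATP, by CellTiter-Glo luminescence, defines viability. HCT-116 p53RE-bla cells, 4,000 per well, were compound-treated in the presence of rat liver microsomes and NADPH for 16 h at 37 C.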

[7] = p53 small molecule agonists, cell-based qHTS assay (AID 1963582; active means well fitted activation curve with a large enough effect in the signal ratio in the repeat runs, not every such curve was filed as active; the % refers to the signal ratio)
Procedure, shortened: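 Quantitative HTS in p53RE-bla cells: after a 5 h settling period, compounds delivered in DMSO were left on cells for 16 h at 37 C, and reporter induction was measured as fluorescence following 2 h substrate loading.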

[8] = molecular target: 5-hydroxytryptamine receptor 2A (Homo sapiens) (UniProt P28223); assay: 5-hydroxytryptamine receptor 2A (HTR2A) small molecule antagonists, cell-based qHTS assay (AID 1963586); further: nearly all actives have a fitted effect of over 45% in size
Procedure, shortened: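 Antagonist-mode intracellular calcium assay: DOI (4 nM) added after 5 min compound pre-incubation at room temperature to dye-loaded HTR2A-CHO cells. Fluorescence followed for 3 min, sampled every second.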

[9] = molecular target: 5-hydroxytryptamine receptor 2A (Homo sapiens) (UniProt P28223); assay: 5-hydroxytryptamine receptor 2A (HTR2A) small molecule agonists, cell-based qHTS assay (AID 1963587); further: nearly all actives have a fitted effect of over 30% in size
Procedure, shortened: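 Kinetic calcium-flux fluorescence (2 min, 1 sec intervals) after compound addition in agonist mode. HTR2A-CHO cells were cultured 18 h, then dye-loaded 1 h at 37 C.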

[10] = molecular target: Muscarinic acetylcholine receptor M1 (Homo sapiens) (UniProt P11229); assay: Cholinergic receptor muscarinic 1 (CHRM1) small molecule antagonists, cell-based qHTS assay (AID 1963588); further: nearly all actives have a fitted effect of over 40% in size; further: potency means the concentration at half of the fitted maximal effect
Procedure, shortened: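 CHRM1-CHO calcium-flux assay, antagonist mode. Cells were seeded 18 h, dye-loaded 1 h at 37 C and given compound for 5 min at RT, then acetylcholine was added at 50nM. FDSS fluorescence was read 3 min; 15 concentrations, three runs.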

[11] = molecular target: Muscarinic acetylcholine receptor M1 (Homo sapiens) (UniProt P11229); assay: Cholinergic receptor muscarinic 1 (CHRM1) small molecule agonists, cell-based qHTS assay (AID 1963589); further: nearly all actives have a fitted effect of over 35% in size
Procedure, shortened: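 Agonist-mode qHTS in CHO cells stably carrying human muscarinic M1. Intracellular calcium is tracked by fluorescence every second after compound transfer; each compound runs at 15 concentrations in three independent runs.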

[12] = molecular target: Beta-2 adrenergic receptor (Homo sapiens) (UniProt P07550); assay: Adrenergic beta2 receptor (ADRB2) small molecule antagonists, cell-based qHTS assay (AID 1963592); further: series mostly up to about 92 µM; nearly all actives have a fitted effect of over 50% in size
Procedure, shortened: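 Cells (CHO, stable ADRB2 overexpression) incubated 18-20hr at 37C; compounds added from DMSO; agonist mix (1nM isoproterenol, 100uM IBMX, 25uM Ro-20-1724) added; 0.5hr RT; d2-cAMP and anti-cAMP-cryptate added; 1hr RT; 665/615 nm read.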

[13] = molecular target: D(2) dopamine receptor (Homo sapiens) (UniProt P14416); assay: Dopamine D2 receptor (DRD2) small molecule agonists, cell-based qHTS assay (AID 1963594); further: nearly all actives have a fitted effect of over 35% in size
Procedure, shortened: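 cAMP accumulation in DRD2-HEK293 cells measured by HTRF after 1 h detection; compounds added 10 min before NKH477 (200nM […]) forskolin-analogue stimulation, 30 min at room temperature, with Ro20-1724 present at 0.1 mM final.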

[14] = molecular target: D(2) dopamine receptor (Homo sapiens) (UniProt P14416); assay: Dopamine D2 receptor (DRD2) small molecule antagonists, cell-based qHTS assay (AID 1963595; active means well fitted inhibition curve with a large enough effect in the signal ratio in the repeat runs, with a control signal flat; the % refers to the signal ratio)
Procedure, shortened: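 HEK293 cells stably expressing DRD2 were preincubated with 0.1 mM Ro20-1724, then with compound for 10 min at room temperature. Cells were stimulated with 200 nM NKH477 plus 12 nM quinpirole for 30 min, and cAMP was read by HTRF.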

[15] = p53 small molecule agonists, cell-based qHTS assay with rat liver microsomes (AID 1963578)
Procedure, shortened: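 With rat liver microsomes and NADPH present (0.5 mg/mL final each), p53RE-bla cells are treated with compound for 16 h at 37 C. LiveBLAzer detection mixture is then applied for 2 h at room temperature in the dark.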

[16] = p53 small molecule agonists, cell-based qHTS assay: qHTS cell viability counter screen (AID 1963581); further: nearly all actives have a fitted effect of over 45% in size
Procedure, shortened: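 Cells: HCT-116 with p53 response element-driven beta-lactamase. Treatment: 16 h, 37 C, compounds in DMSO. Read: CellTiter-Glo luminescence after 30 min RT.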

[17] = cAMP Responsive Elements (CRE) small molecule agonists, cell-based qHTS assay (AID 1963590)
Procedure, shortened: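 Agonist mode qHTS in CRE-bla HEK 293T cells: compounds dosed from DMSO for 3 h at 37 C/5% CO2, followed by LiveBLAzer B/G FRET substrate for 2 h at room temperature.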

[18] = cAMP Responsive Elements (CRE) small molecule antagonists, cell-based qHTS assay (AID 1963591; active means well fitted inhibition curve with a large enough effect in the signal ratio in the repeat runs, not every such curve was filed as active; the % refers to the signal ratio; further: potency means the concentration at half of the fitted maximal effect)
Procedure, shortened: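 Antagonist mode: test compounds are co-incubated with the adenylyl cyclase activator NKH477 (0.25 uM final) on CRE-bla HEK293T cells for 3 h at 37 °C, followed by LiveBLAzer substrate loading.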

[19] = G protein-coupled receptor (GPCR) small molecule agonists, calcium flux assay: HEK293 wild type cell line counter screen (AID 1920065)
Procedure, shortened: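 Counter-screen of the Tox21 10K library for non-specific calcium release: dye-loaded cells received compounds in DMSO and were monitored by kinetic fluorescence (480/540 nm, 3 min). Fifteen concentrations, run in triplicate.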

[20] = molecular target: Beta-2 adrenergic receptor (Homo sapiens) (UniProt P07550); assay: Adrenergic beta2 receptor (ADRB2) small molecule agonists, cell-based qHTS assay (AID 1963593);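 further: CHO cells stably overexpressing human ADRB2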
Procedure, shortened: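 CHO cells stably over-expressing ADRB2 were plated overnight at 37C, then dosed with compounds plus a stimulation mix containing 100uM IBMX and 25uM Ro-20-1724 for 0.5hr at room temperature. cAMP was measured by HTRF competition, 1hr.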
On the % scale 0 is the no-effect control and ±100 the full control effect.

Sequence of Gonadotropin-releasing hormone receptor (Homo sapiens) (P30968 whole entry, looked up): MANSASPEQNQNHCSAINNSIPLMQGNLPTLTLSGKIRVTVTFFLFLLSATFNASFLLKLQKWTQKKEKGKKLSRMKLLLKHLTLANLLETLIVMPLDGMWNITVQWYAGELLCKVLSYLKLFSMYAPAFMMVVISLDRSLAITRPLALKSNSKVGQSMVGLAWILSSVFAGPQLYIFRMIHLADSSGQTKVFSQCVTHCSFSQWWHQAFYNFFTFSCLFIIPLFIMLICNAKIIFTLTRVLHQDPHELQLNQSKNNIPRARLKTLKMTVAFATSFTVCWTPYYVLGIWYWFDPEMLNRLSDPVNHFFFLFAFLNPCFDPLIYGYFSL
Sequence of Muscarinic acetylcholine receptor M1 (Homo sapiens) (P11229 whole entry, looked up): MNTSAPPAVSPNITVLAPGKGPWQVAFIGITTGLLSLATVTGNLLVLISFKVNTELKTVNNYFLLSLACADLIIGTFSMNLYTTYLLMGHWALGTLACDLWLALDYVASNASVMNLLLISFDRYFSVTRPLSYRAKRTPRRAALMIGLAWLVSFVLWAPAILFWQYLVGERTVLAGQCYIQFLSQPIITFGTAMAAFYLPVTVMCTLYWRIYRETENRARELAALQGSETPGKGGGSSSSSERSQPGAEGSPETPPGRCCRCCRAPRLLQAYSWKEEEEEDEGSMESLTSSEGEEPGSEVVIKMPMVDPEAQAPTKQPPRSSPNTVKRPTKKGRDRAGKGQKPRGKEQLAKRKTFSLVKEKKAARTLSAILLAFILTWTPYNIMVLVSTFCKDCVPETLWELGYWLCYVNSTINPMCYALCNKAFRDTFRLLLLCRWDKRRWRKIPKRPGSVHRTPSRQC
Sequence of Beta-2 adrenergic receptor (Homo sapiens) (P07550 whole entry, looked up): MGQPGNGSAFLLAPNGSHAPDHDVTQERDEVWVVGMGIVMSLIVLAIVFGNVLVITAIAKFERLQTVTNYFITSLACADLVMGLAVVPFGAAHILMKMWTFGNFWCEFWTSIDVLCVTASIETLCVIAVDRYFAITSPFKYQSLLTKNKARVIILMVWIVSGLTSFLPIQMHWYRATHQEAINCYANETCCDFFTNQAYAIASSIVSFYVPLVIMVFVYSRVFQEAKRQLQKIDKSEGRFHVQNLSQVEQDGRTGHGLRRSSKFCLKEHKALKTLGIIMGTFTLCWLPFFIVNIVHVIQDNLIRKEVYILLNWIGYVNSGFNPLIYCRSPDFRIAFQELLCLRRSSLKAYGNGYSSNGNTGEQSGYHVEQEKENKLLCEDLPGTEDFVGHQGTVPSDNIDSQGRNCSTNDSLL
Sequence of 5-hydroxytryptamine receptor 2A (Homo sapiens) (P28223 whole entry, looked up): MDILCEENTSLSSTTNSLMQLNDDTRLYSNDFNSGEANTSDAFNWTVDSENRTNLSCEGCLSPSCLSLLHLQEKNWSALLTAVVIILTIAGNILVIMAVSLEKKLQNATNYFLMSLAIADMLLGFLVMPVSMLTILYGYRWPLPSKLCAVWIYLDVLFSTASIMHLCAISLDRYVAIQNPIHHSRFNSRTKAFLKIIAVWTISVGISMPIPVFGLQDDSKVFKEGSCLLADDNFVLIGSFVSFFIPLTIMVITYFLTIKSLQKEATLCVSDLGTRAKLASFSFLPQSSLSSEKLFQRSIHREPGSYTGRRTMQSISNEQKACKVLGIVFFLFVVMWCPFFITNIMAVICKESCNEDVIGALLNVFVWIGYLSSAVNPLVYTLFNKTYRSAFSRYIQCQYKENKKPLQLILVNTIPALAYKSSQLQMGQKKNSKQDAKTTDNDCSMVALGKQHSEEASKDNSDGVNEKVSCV
Sequence of D(2) dopamine receptor (Homo sapiens) (P14416 whole entry, looked up): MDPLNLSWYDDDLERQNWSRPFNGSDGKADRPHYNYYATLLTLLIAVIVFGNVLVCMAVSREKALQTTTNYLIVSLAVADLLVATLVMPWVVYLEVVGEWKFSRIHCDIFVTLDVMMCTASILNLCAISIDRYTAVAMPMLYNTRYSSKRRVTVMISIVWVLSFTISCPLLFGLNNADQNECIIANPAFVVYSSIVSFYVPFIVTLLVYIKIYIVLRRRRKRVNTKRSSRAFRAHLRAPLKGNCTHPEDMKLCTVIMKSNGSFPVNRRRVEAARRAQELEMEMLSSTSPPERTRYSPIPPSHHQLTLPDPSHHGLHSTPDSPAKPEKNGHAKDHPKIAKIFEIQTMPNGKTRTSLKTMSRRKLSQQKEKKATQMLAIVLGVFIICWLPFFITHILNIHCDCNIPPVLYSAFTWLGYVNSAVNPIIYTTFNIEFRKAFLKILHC

O=C(O)c1ccc(Cl)c(Cl)c1
inactive: Potency [1] | Potency [2] | Potency [3] | Potency [4] | Potency [5] | Potency [6] | Potency [7] | Potency [8] | Potency [9] | Potency [10] | Potency [11] | Potency [12] | Potency [13] | Potency [14]

COC(=O)CC#N
inactive: Potency [1] | Potency [2] | Potency [3] | Potency [15] | Potency [5] | Potency [6] | Potency [16] | Potency [7] | Potency [8] | Potency [9] | Potency [10] | Potency [11] | Potency [17] | Potency [18] | Potency [12] | Potency [13] | Potency [14]

CC(C)c1cc(C(C)C)cc(C(C)C)c1
inactive: Potency [1] | Potency [2] | Potency [3] | outcome [19] | Potency [4] | Potency [15] | Potency [5] | Potency [6] | Potency [16] | Potency [7] | Potency [8] | Potency [9] | Potency [10] | Potency [11] | Potency [17] | Potency [18] | Potency [12] | Potency [13] | Potency [14]

C[C@@H]1CC[C@@]2(OC1)O[C@H]1C[C@H]3[C@@H]4CC[C@H]5C[C@@H](O)CC[C@]5(C)[C@H]4CC(=O)[C@]3(C)[C@H]1[C@@H]2C
inactive: activity change, negative = cytotoxicity [1] -14.4% [at 8.39 µM] | activity, positive = activation [2] -0.515% [at 8.39 µM] | activity change [3] -0.98% [at 5.22 µM, active compounds read high] | activation [4] 1.05% [at 5.99 µM] | activity change, negative = cytotoxicity [6] 5.02% [at 5.99 µM] | activation [7] -0.0756% [at 5.99 µM] | activity, negative = inhibition [8] 89.9% [at 5.62 µM] | activation [9] -0.761% [at 7.02 µM] | activity, negative = inhibition [10] 4.81% [at 5.58 µM] | activation [11] 0.4% [at 6.97 µM] | activation [17] -0.0414% [at 8.39 µM] | activity change, negative = inhibition [18] 0.931% [at 8.39 µM] | activity change, negative = inhibition [12] -3.89% [at 8.39 µM] | activation [20] 3.94% [at 8.39 µM] | activation [13] -11.7% [at 8.39 µM] | activity change, negative = inhibition [14] -1.11% [at 8.38 µM]

CC(C)(C)OC(=O)N1C[C@@H](F)C[C@H]1C(=O)O
inactive: Potency [1] | Potency [2] | Potency [3] | Potency [4] | Potency [15] | Potency [5] | Potency [16] | Potency [7] | Potency [8] | Potency [9] | Potency [10] | Potency [11] | Potency [17] | Potency [18] | Potency [12] | Potency [13]

Nc1[nH]c(=O)ncc1F
inactive: Potency [1] | Potency [2] | Potency [3] | Potency [4] | Potency [15] | Potency [5] | Potency [16] | Potency [17] | Potency [18] | Potency [12] | Potency [20] | Potency [13] | Potency [14]

C/C=C/C=C/CCCCCCCO
inactive: Potency [1] | Potency [3] | Potency [15] | Potency [5] | Potency [6] | Potency [16] | Potency [8] | Potency [9] | Potency [10] | Potency [11] | Potency [12] | Potency [13]
active: Potency [2] 68.6 µM

CCOc1ccc([N+](=O)[O-])cc1
inactive: Potency [2] | Potency [3] | Potency [4] | Potency [15] | Potency [8] | Potency [10] | Potency [11] | Potency [17] | Potency [12] | Potency [13]
active: Potency [1] 62 µM | Potency [5] 41.4 µM | Potency [18] 55.3 µM

O=C1OC(=O)C2C3C=CC(C3)C12 (stereo not drawn)
inactive: Potency [1] | Potency [2] | Potency [3] | Potency [15] | Potency [5] | Potency [6] | Potency [8] | Potency [10] | Potency [12] | Potency [20] | Potency [14]

CN1C(=O)N(c2ccccc2Br)Cc2cnc(Nc3ccc4c(c3)OCC(CO)O4)nc21 (stereo not drawn)
active: Potency [1] 54.5 µM | Potency [18] 57 µM
inactive: Potency [2] | Potency [3] | Potency [4] | Potency [5] | Potency [6] | Potency [16] | Potency [8] | Potency [9] | Potency [10] | Potency [11] | Potency [13]

CN(C)CCn1nnnc1SCC1=C(C(=O)O)N2C(=O)[C@@H](NC(=O)Cc3csc(N)n3)[C@H]2SC1
inactive: Potency [1] | Potency [2] | Potency [3] | Potency [4] | Potency [5] | Potency [6] | Potency [16] | Potency [7] | Potency [8] | Potency [9] | Potency [11] | Potency [17] | Potency [18] | Potency [12] | Potency [13] | Potency [14]

CCCCCCCCCI
inactive: Potency [1] | Potency [2] | Potency [3] | outcome [19] | Potency [4] | Potency [15] | Potency [5] | Potency [6] | Potency [16] | Potency [7] | Potency [8] | Potency [9] | Potency [11] | Potency [17] | Potency [18] | Potency [12] | Potency [13] | Potency [14]
active: Potency [10] 8.55 µM

O=Cc1ccccc1[N+](=O)[O-]
inactive: Potency [1] | Potency [2] | Potency [3] | Potency [4] | Potency [15] | Potency [5] | Potency [16] | Potency [8] | Potency [9] | Potency [10] | Potency [11] | Potency [17] | Potency [18] | Potency [12] | Potency [20] | Potency [13] | Potency [14]

O=C1CC2(CCCC2)CC(=O)N1
inactive: Potency [1] | Potency [2] | Potency [3] | outcome [19] | Potency [4] | Potency [15] | Potency [5] | Potency [6] | Potency [16] | Potency [7] | Potency [8] | Potency [9] | Potency [10] | Potency [11] | Potency [17] | Potency [18] | Potency [12] | Potency [13] | Potency [14]

Cc1cc(O)ccc1N
active: Potency [1] 61.4 µM | Potency [2] 54.8 µM
inactive: Potency [3] | Potency [4] | Potency [15] | Potency [6] | Potency [8] | Potency [9] | Potency [10] | Potency [11] | Potency [18] | Potency [20] | Potency [14]

CCOc1nc(F)cc2nc(S(=O)(=O)Nc3c(Cl)cccc3C(=O)OC)nn12
inactive: Potency [1] | Potency [2] | Potency [3] | Potency [4] | Potency [15] | Potency [5] | Potency [16] | Potency [9] | Potency [10] | Potency [11] | Potency [18] | Potency [12] | Potency [13] | Potency [14]
